Measurements: PubChem BioAssay (NCATS)
Unmarked numbers belong to inactive results. Inconclusive results are not listed. Calls of active or inactive are those of the source. Unless noted, calls come from the whole dose curve; as a rule, active = well fitted curve in either direction with a large enough effect (not every such curve was filed as active); inconclusive = small, poorly fitted or top-dose-only effect, or another doubt; inactive = flat fitted curve, though single readings scatter.

Tests used:
[1] = target: Lysosomal acid glucosylceramidase (Homo sapiens) (UniProt P04062); test: Glucocerebrosidase-p2 (AID 348; in the data active = potency below about 10 µM; note: potency is the fitted concentration of half-maximal effect); conditions: purified GBA, blue fluorogenic substrate, 40 min
Chain of Lysosomal acid glucosylceramidase (Homo sapiens) (P04062 whole entry, looked up): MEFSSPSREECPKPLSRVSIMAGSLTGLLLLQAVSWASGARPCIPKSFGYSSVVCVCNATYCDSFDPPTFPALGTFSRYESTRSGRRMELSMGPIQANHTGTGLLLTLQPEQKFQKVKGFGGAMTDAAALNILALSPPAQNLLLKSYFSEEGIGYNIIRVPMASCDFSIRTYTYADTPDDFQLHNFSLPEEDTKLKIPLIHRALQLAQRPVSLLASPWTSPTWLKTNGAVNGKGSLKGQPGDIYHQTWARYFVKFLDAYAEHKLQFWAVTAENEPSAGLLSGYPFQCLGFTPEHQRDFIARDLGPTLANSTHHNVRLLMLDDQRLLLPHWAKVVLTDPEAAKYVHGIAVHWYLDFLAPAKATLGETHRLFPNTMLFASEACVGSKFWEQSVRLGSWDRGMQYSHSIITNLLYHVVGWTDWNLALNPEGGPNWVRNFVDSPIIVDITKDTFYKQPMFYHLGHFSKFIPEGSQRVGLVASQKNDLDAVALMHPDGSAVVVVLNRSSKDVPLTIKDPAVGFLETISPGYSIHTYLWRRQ
How it was run: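 Normal human glucocerebrosidase (0.2 nM) with blue fluorogenic substrate (80 uM final) in citrate/phosphate pH 5.9 with 10mM sodium taurocholate, 0.01% tween-20; 40 min RT, NaOH/glycine stop; fluorescence Ex 365/Em 440; AC50 from a titration from 0.6 nM upwards.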

[2] = target: Cytochrome P450 1A2 (Homo sapiens) (UniProt P05177); test: p450-cyp1a2 (AID 410; calls by dose curve; note: potency is the fitted concentration of half-maximal effect;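 for activity change, negative = inhibition: -100% = full effect of reference inhibitor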); conditions: recombinant CYP1A2, luciferin-ME demethylation, luminescence; series mostly up to 11.4 µM
Chain of Cytochrome P450 1A2 (Homo sapiens) (P05177 whole entry, looked up): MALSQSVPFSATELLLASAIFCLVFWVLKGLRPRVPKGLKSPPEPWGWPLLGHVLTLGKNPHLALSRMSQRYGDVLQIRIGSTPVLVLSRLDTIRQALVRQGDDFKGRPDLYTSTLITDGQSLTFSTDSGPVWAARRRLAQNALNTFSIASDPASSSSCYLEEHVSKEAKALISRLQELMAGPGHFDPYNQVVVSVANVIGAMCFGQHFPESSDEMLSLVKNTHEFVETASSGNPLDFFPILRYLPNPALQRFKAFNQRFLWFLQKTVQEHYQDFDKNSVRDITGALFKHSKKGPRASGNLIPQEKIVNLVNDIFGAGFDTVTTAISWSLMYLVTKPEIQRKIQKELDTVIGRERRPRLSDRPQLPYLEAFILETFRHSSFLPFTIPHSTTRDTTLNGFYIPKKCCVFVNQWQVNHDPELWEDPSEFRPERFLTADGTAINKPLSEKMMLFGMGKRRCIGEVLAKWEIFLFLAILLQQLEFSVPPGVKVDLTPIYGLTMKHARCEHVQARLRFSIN
How it was run: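 Luminescent demethylation readout: Luciferin-ME (100uM, equal to Km) turned over by 20nM CYP1A2 for 60 min at room temperature after NADPH regeneration addition, following 10 min compound preincubation. Normalization used 57 uM furafylline as full inhibition.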

[3] = NFAT Signaling Pathway (AID 444); conditions: Jurkat NFAT-bla M1, carbachol, beta-lactamase ratio, 5 h; at 7.69 µM (top of the series) unless noted;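 note: carbachol stimulus at about its EC50 of 1 µM final; % is set by controls: 0 for no effect and ±100 for the full control effect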
How it was run: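 Read-out: CCF4 FRET ratio (460 nm/530 nm) after 1 h RT dye loading, used for %activity and AC50 from titration series. Cells: Jurkat NFAT-β-lactamase/M1 line, treated with compound plus 1 uM carbachol for 5 h, 37 °C.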

[4] = Stat Signaling Pathway (AID 446); conditions: ME-180 SIE beta-lactamase reporter, IL-6 stimulated, 5 h; at 7.69 µM (top of the series) unless noted;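 note: ME-180 cervical cancer cells given 40 pM IL-6 alongside compound; SIE-controlled beta-lactamase reporter measured as 460/530 nm FRET emission ratio; % is set by controls: 0 for no effect and ±100 for the full control effect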
How it was run: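 Normalization used AC90 stimulation (300 pM IL-6) and AC90 inhibition (125 nM pan-JAK inhibitor at 40 pM IL-6). The underlying signal is SIE-driven beta-lactamase in ME-180 cells after 5 h IL-6 exposure with compound.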

[5] = target: Glucocorticoid receptor (Homo sapiens) (UniProt P04150); test: GR-GFP Redistribution (AID 450;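 active = compounds whose dose series gives a full or clear partial fitted curve of increased nuclear translocation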; note: potency is the fitted concentration of half-maximal effect); conditions: U2OS GR-GFP nuclear translocation, laser cytometry, 2 h
Chain of Glucocorticoid receptor (Homo sapiens) (P04150 whole entry, looked up, the tested form may be a part): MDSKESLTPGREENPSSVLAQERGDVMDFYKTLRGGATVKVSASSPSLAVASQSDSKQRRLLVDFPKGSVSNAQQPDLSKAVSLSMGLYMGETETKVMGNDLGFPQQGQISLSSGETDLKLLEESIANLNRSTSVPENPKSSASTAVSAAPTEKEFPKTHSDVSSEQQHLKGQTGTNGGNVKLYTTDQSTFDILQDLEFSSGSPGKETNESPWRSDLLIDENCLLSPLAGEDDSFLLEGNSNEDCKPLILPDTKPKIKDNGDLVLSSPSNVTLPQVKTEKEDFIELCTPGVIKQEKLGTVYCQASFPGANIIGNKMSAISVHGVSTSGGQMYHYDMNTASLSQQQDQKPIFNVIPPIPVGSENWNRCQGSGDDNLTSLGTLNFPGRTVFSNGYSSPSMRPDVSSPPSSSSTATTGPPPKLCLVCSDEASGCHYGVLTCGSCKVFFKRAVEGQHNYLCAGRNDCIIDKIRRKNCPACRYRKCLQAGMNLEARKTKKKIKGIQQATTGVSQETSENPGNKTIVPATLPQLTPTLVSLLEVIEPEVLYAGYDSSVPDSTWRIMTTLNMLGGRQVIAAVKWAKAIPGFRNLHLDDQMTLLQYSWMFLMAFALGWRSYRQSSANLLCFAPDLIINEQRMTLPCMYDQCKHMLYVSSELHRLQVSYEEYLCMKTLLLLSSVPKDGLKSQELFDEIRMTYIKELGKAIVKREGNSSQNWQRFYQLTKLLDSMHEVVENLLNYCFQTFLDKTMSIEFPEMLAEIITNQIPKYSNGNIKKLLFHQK

[6] = target: Glucocorticoid receptor (Homo sapiens) (UniProt P04150); test: GR-EFC Redistribution (AID 451; calls by dose curve; note: potency is the fitted concentration of half-maximal effect); conditions: CHO-K1 GR-EFC translocation, beta-gal luminescence, 2 h
How it was run: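 Translocation of GR-ED fusion to nuclear EA restores b-gal, read by luminescence after 1 h room-temperature detection. Engineered CHO-K1 biosensor cells, 1,000/well, exposed 2 h at 37 C to titrations up to 46 uM final.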

[7] = target: Mitogen-activated protein kinase 10 (Mus musculus) (UniProt Q61831); test: JNK3 AlphaScreen Assay (AID 530); conditions: JNK3 lysate, c-Jun phosphorylation; series mostly up to 11.4 µM;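 note: kinase came from lysate of stimulated human HepG2 cells; signal reports phosphorylation of biotinylated GST-cJun 1-79 at Ser73 with 10 µM ATP; % is set by controls: 0 for no effect and ±100 for the full control effect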
How it was run: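 qHTS titrations with 15 min compound pre-incubation before adding ATP (10 uM final). Read-out: AlphaScreen of Ser73-phosphorylated biotin-GST-cJun using HepG2 lysate JNK3 activated by IL-1β and TNFα.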

[8] = target: 3',5'-cyclic-AMP phosphodiesterase 4B (Homo sapiens) (UniProt Q07343); test: qHTS Assay for Inhibitors of PDE-IV (AID 607; active = well fitted activation curve with a large enough effect in the main read-out, with a control signal flat, not every such curve was filed as active; note: % of control where 0% means no effect); conditions: HEK293 ACTOne CNG channel cells, membrane potential fluorescence; series mostly up to 22.9 µM
Chain of 3',5'-cyclic-AMP phosphodiesterase 4B (Homo sapiens) (Q07343 whole entry, looked up): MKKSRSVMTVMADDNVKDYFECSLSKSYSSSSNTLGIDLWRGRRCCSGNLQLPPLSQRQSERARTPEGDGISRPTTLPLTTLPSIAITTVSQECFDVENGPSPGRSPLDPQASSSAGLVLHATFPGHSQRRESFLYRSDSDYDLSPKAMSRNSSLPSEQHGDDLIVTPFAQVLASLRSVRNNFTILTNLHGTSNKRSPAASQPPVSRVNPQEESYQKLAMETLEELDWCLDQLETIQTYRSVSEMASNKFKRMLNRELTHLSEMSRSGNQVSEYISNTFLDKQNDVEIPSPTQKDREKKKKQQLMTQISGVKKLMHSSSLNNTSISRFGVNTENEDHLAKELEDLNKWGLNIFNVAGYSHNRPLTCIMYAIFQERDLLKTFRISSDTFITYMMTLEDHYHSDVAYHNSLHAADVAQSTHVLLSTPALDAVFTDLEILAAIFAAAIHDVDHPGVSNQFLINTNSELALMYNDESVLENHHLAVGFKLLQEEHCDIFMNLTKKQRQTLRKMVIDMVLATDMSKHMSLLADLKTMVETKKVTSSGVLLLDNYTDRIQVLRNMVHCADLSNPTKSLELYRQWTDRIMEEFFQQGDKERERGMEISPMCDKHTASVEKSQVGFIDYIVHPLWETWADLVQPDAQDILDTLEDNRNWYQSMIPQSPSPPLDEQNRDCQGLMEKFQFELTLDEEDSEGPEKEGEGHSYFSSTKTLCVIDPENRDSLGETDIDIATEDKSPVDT
How it was run: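 HEK293 ACTOne cells with CNG channel (1000/well), endogenous PDE4; membrane potential dye, compounds up to 22.9 uM final. Fluorescence Ex 535/Em 590; RO 20-1724 (100 uM final) as reference.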

[9] = target: Cytochrome P450 2C19 (Homo sapiens) (UniProt P33261); test: qHTS Assay for Inhibitors and Substrates of Cytochrome P450 2C19 (AID 899; active = well fitted curve in the direction sought with a large enough effect; an effect the other way counts as inactive or inconclusive; note: potency is the fitted concentration of half-maximal effect; nearly all actives have a fitted effect of over 60% in size); conditions: recombinant CYP2C19, luciferin-H EGE luminescence; series mostly up to 11.4 µM
Chain of Cytochrome P450 2C19 (Homo sapiens) (P33261 whole entry, looked up): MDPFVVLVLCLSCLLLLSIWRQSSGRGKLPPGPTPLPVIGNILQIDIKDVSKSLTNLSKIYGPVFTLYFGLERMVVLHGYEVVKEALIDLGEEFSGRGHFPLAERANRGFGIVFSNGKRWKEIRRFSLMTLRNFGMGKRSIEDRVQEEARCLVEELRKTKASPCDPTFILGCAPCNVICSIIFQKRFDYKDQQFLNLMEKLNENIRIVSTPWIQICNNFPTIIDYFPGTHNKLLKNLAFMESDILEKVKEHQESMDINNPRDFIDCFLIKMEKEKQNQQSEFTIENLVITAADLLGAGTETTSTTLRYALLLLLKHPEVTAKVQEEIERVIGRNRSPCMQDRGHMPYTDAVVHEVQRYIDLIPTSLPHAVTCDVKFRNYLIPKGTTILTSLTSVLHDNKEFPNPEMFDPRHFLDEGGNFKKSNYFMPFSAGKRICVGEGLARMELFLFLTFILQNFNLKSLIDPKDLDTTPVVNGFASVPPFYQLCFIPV
How it was run: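 Reactions contain 5nM enzyme, 10uM Luciferin-H EGE (KM) and 50mM KPO4; compound preincubates 10 min at 37C, NADPH regeneration starts turnover for 60 min. Luminescence after detection reagent gives activity.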

[10] = target: Cytochrome P450 3A4 (Homo sapiens) (UniProt P08684); test: qHTS Assay for Inhibitors and Substrates of Cytochrome P450 3A4 (AID 884; active = well fitted curve in the direction sought with a large enough effect; an effect the other way counts as inactive or inconclusive; note: potency is the fitted concentration of half-maximal effect; nearly all actives have a fitted effect of over 50% in size); conditions: recombinant CYP3A4, Luciferin-PPXE luminescence; series mostly up to 57.1 µM
Chain of Cytochrome P450 3A4 (Homo sapiens) (P08684 whole entry, looked up): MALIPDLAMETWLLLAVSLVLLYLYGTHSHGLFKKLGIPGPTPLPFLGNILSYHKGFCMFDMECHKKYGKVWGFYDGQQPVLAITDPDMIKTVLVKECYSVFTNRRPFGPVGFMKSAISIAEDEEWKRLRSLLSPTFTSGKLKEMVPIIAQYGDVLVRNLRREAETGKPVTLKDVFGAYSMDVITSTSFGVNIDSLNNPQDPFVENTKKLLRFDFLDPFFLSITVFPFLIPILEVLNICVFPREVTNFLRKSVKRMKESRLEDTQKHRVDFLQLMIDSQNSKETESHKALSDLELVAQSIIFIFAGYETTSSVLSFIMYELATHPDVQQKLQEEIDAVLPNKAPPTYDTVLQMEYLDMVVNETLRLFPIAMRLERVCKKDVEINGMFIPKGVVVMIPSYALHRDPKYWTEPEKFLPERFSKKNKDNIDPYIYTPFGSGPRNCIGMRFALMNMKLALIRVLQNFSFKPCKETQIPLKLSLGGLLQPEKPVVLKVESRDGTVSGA
How it was run: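 Luminescent readout of luciferin produced by CYP3A4 (20 nM) dealkylation of Luciferin-PPXE, 25 uM (its KM). NADPH-driven reaction ran 60 min at RT after 10 min compound preincubation; data scaled to 57 uM ketoconazole as 100% inhibition.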

[11] = target: Cytochrome P450 3A4 (Homo sapiens) (UniProt P08684); test: qHTS Assay for Activators of Cytochrome P450 3A4 (AID 885; active = well fitted curve in the direction sought with a large enough effect; an effect the other way counts as inactive or inconclusive; note: nearly all actives have a fitted effect of over 65% in size); conditions: recombinant CYP3A4, Luciferin-PPXE luminescence, 60 min; series mostly up to 11.4 µM
How it was run: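 Human CYP3A4 dealkylates Luciferin-PPXE to luciferin, which luciferase detection converts to light. Substrate was at its KM (25uM), buffer 200mM KPO4, reaction 60 min at RT.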

[12] = qHTS Assay for Identification of Small Molecule Agonists for Hypoxia Response Element Signaling Pathway (AID 914; active = well fitted activation curve with a large enough effect in the signal ratio, with a control signal flat, not every such curve was filed as active; the % refers to the signal ratio; note: % of control where 0% means no effect); conditions: ME-180 HRE-bla reporter, beta-lactamase ratio, CoCl2, 17 h; activation: active compounds read high
How it was run: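 ME-180 cells carrying an HRE-driven beta-lactamase reporter were treated with compounds in a titration series plus an EC50 level of CoCl2 for 17 h at 37 degrees Celsius; CCF4 readout as the 460nm/530nm ratio gave AC50 values.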

[13] = target: Cytochrome P450 2D6 (Homo sapiens) (UniProt P10635); test: qHTS Assay for Inhibitors and Substrates of Cytochrome P450 2D6 (AID 891; active = well fitted curve in the direction sought with a large enough effect; an effect the other way counts as inactive or inconclusive; note: potency is the fitted concentration of half-maximal effect; nearly all actives have a fitted effect of over 60% in size); conditions: recombinant CYP2D6, luciferin-ME EGE luminescence; series mostly up to 11.4 µM
Chain of Cytochrome P450 2D6 (Homo sapiens) (P10635 whole entry, looked up): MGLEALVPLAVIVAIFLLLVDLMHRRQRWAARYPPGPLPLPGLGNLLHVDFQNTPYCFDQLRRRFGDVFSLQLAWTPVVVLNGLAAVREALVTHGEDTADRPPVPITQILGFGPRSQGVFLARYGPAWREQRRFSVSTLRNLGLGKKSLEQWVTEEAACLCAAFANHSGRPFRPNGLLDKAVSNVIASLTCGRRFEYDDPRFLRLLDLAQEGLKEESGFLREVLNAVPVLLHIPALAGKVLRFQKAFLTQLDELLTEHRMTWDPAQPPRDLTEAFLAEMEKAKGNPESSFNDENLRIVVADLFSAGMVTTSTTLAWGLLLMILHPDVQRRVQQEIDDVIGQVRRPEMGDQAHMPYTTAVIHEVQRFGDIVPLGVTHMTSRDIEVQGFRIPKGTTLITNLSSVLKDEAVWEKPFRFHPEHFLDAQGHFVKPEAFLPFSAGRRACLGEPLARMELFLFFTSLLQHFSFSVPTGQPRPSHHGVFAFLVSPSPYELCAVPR
How it was run: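 Luminescent read-out of luciferin formed by 5 nM human CYP2D6 demethylating 30 uM Luciferin-ME EGE (Km level) over 60 min at room temperature after NADPH regeneration addition. Data normalized to full inhibition by 1.43 uM quinidine.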

With `COc1ccc2nc(NCN3C(=O)c4ccccc4C3=O)sc2c1` the Potency [1] was over 11.4 µM, the Potency [2] was 3.98 µM (active) and the activity change, negative = inhibition [3] was -16%. It also gave an activity, negative = inhibition [4] of 10.9%, a Potency [5] of over 46 µM and a Potency [6] of over 9.22 µM. For the same compound, the Potency [7] was “inactive”, the Potency [8] was “inactive” and the Potency [9] was 2.51 µM (active).

In the case of `Cn1c(=S)c2[nH]c(SCCCc3ccccc3)nc2n(C)c1=O`, the Potency [1] is reported as over 11.4 µM, the Potency [2] is reported as 3.16 µM (active) and the activity change, negative = inhibition [3] is reported as 3.04%. The activity, negative = inhibition [4] was -23.2%, the Potency [5] was over 46 µM and the Potency [6] was over 9.22 µM. The Potency [7] was “inactive” and the Potency [8] was “inactive”.

In the case of `CN(C)CCCN1c2ccc3ccccc3c2Sc2cccc(Cl)c21`, the Potency [1] is reported as over 11.4 µM, the Potency [2] is reported as 1 µM (active) and the activity change, negative = inhibition [3] is reported as 1.06%. The activity, negative = inhibition [4] was 2.06%, the Potency [5] was over 46 µM and the Potency [6] was over 9.22 µM. For the same compound, the Potency [7] was “inactive”, the Potency [8] was “inactive” and the Potency [9] was 5.01 µM (active).

With `CC[C@H](CN(C)C)C(=O)c1ccco1` the Potency [1] was over 11.4 µM, the Potency [2] was “inactive” and the activity change, negative = inhibition [3] was -14.2%. It also gave an activity, negative = inhibition [4] of -1.8%, a Potency [5] of over 46 µM and a Potency [6] of over 9.22 µM. The Potency [7] was “inactive” and the Potency [8] was “inactive”.

For `Nc1nc(SCCc2ccccc2)c2[nH]cnc2n1`, the Potency [1] was over 11.4 µM, the Potency [2] was 3.16 µM (active) and the activity change, negative = inhibition [3] was 15.6%. The activity, negative = inhibition [4] was -1.34%, the Potency [5] was over 46 µM and the Potency [6] was over 9.22 µM. The Potency [7] was “inactive”, the Potency [8] was “inactive” and the Potency [10] was 2.51 µM (active). The Potency [11] was “inactive” and the Potency [9] was 0.631 µM (active).

With `NS(=O)(=O)c1ccc(N=Nc2ccc(O)c(C(=O)O)c2)cc1` the Potency [1] was over 11.4 µM, the Potency [2] was “inactive” and the activity change, negative = inhibition [3] was -4.82%. For the same compound, the activity, negative = inhibition [4] was -2.97%, the Potency [5] was over 46 µM and the Potency [6] was over 9.22 µM. The Potency [7] was “inactive”, the Potency [8] was “inactive” and the activation [12] was 12.3%.

With `Cc1[nH]c2c(C)ccc(C)c2c1CC(=O)O` the Potency [1] was over 11.4 µM, the Potency [2] was 3.16 µM (active) and the activity change, negative = inhibition [3] was 10.6%. For the same compound, the activity, negative = inhibition [4] was 9.85%, the Potency [5] was over 46 µM and the Potency [6] was over 9.22 µM. The Potency [7] was “inactive”, the Potency [8] was “inactive” and the Potency [11] was “inactive”. The Potency [9] was 0.316 µM (active).

In the case of `CC(=O)O[C@H]1CC[C@@]2(C)C(=CC[C@@H]3[C@@H]4CC[C@H](c5cc(C(F)(F)F)n(C(C)=O)n5)[C@]4(C)CC[C@@H]32)C1`, the Potency [1] is reported as over 11.4 µM, the Potency [2] is reported as “inactive” and the activity change, negative = inhibition [3] is reported as 12.1%. For the same compound, the activity, negative = inhibition [4] was 16.4%, the Potency [5] was over 46 µM and the Potency [6] was over 9.22 µM. The Potency [7] was “inactive” and the Potency [8] was “inactive”.

With `CN(C)Cc1cc(O)c(O)c(CN(C)C)c1` the Potency [1] was over 11.4 µM, the Potency [2] was “inactive” and the activity change, negative = inhibition [3] was 3.49%. It also gave an activity, negative = inhibition [4] of 2.92%, a Potency [5] of over 46 µM and a Potency [6] of over 9.22 µM. For the same compound, the Potency [7] was “inactive” and the Potency [8] was “inactive”.

In the case of `Cc1cc(Cl)nc(NC(=O)CSc2ccc(Cl)cc2)n1`, the Potency [1] is reported as over 11.4 µM, the Potency [2] is reported as 5.01 µM (active) and the activity change, negative = inhibition [3] is reported as 16.8%. It also gave an activity, negative = inhibition [4] of 11%, a Potency [5] of over 46 µM and a Potency [6] of over 9.22 µM. The Potency [7] was “inactive” and the Potency [8] was “inactive”.

With `COc1ccc2c(=O)cc(-c3ccncc3)oc2c1OC` the Potency [1] was over 11.4 µM, the Potency [2] was 1.58 µM (active) and the activity change, negative = inhibition [3] was 2.62%. It also gave an activity, negative = inhibition [4] of -17.8%, a Potency [5] of over 46 µM and a Potency [6] of over 9.22 µM. The Potency [7] was “inactive”, the Potency [8] was “inactive” and the Potency [11] was “inactive”. The Potency [9] was 1.58 µM (active).

With `COc1ccc2c(c1)N(CC[C@H]1CCCCN1C)c1ccccc1S2` the Potency [1] was over 11.4 µM, the Potency [2] was 1.26 µM (active) and the activity change, negative = inhibition [3] was -80.4% (active). For the same compound, the activity, negative = inhibition [4] was -6.74%, the Potency [5] was over 46 µM and the Potency [6] was over 9.22 µM. The Potency [7] was “inactive”, the Potency [8] was “inactive” and the Potency [13] was 0.0501 µM (active).

For `O=C(O)CCC(=O)Nc1ccc2ccccc2c1`, the Potency [1] was over 11.4 µM, the Potency [2] was 0.0631 µM (active) and the activity change, negative = inhibition [3] was 4.48%. The activity, negative = inhibition [4] was 8.45%, the Potency [5] was over 46 µM and the Potency [6] was over 9.22 µM. The Potency [7] was “inactive” and the Potency [8] was “inactive”.

`O=C(Nc1ccc2oc(=O)c(C(=O)O)cc2c1)Oc1ccccc1` showed a Potency [1] of over 11.4 µM, an activity change, negative = inhibition [2] of -15.3% [at 2.29 µM] and an activity change, negative = inhibition [3] of 9.87%. For the same compound, the activity, negative = inhibition [4] was 1.95%, the Potency [5] was over 46 µM and the Potency [6] was over 9.22 µM. The Potency [7] was “inactive” and the Potency [8] was “inactive”.

For `COc1ccc(Oc2ncc3nc(CCc4ccccc4)c(=O)n(C4CC4)c3n2)cc1`, the Potency [1] was over 11.4 µM, the Potency [2] was 12.6 µM (active) and the activity change, negative = inhibition [3] was 5.02%. For the same compound, the activity, negative = inhibition [4] was -0.549%, the Potency [5] was over 9.22 µM and the Potency [6] was over 46 µM. For the same compound, the Potency [7] was “inactive”, the Potency [11] was “inactive” and the Potency [9] was 1.58 µM (active).
